Most compounds without a hit are left out; they make up all but 1.8% or so of the library.
PGK inhibitor: qHTS Assay to Find Inhibitors of Phosphoglycerate Kinase | Phosphoglycerate kinase, glycosomal (Trypanosoma brucei brucei), P07378 | PGK/GAPDH coupled, Kinase-Glo luminescence, 60 min | Potency, µM (highest dose often 57.5 µM), for inactives: top-dose activity change, negative = inhibition, actives largely listed as inhibitors | actives 0.043% (n = 380,000) | AID 602233, 2012; also: % is scaled to controls: 0 for no effect and ±100 for the full control effect; nearly all actives have a fitted effect of over 60% in size
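Recombinant glycosomal PGK reaction used 1,3-bisphosphoglycerate generated in-well by GAPDH (100nM final) in 100mM TEA pH 7.6, 5mM MgCl2, 0.01% Tween-20. After 60 minutes at room temperature, ATP was read by Kinase-Glo Plus luminescence end-point.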
Tb PFK block: qHTS Assay to Find Inhibitors of T. brucei phosphofructokinase | ATP-dependent 6-phosphofructokinase (Trypanosoma brucei brucei), O15648 | T. brucei PFK, ADP-Glo luminescence | Potency, µM (series often up to 57.5 µM), for the others: at the top dose activity, negative = inhibition, most hits filed as inhibitors | actives 0.17% (n = 330,000);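 also: 0% = uninhibited 1x PFK enzyme wells and -100% = no-enzyme wells; nearly all actives have a fitted effect of over 60% in size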
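PFK 1.25 nM, F6P 0.5 mM, ATP 0.1 mM, 0.1 M TEA pH 8.0, 5 mM MgCl2, 0.01% Tween20, 0.1% BSA; 45 min RT. ADP-Glo readout. qHTS titration up to 57 uM; curves fitted, compounds curve-classed.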
HEK293 tox: qHTS of GLP-1 Receptor Inverse Agonists: Cytotox Screen. HEK293 cAMP-luciferase reporter cells, luminescence, 24 h. Potency, µM (top dose mostly 38.3 µM), for the others: at the top dose activity change, negative = inhibition, actives largely listed as inhibitors. actives 0.13% (n = 410,000);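 also: loss of luciferase light is scored as toxicity; % is scaled to controls: 0 for no effect and ±100 for the full control effect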
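A 23 nL compound transfer followed 12 hours of cell culture at 37 deg C; exposure then lasted 24 hr. Luciferase assay detection reagent was dispensed and plates read for luminescence after a 12 min room-temperature wait.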
Pin1 inhibitor: qHTS Assay to Find Inhibitors of Pin1. Peptidyl-prolyl cis-trans isomerase NIMA-interacting 1 (Homo sapiens), Q13526. Pin1 FP peptide displacement, HiFluor488, 10 min. Potency, µM (top dose mostly 115 µM), for inactives: at the highest dose activity, negative = inhibition, hits mostly inhibitors. actives 0.009% (n = 390,000). AID 504891, 2011; active = well fitted inhibition curve with a large enough effect in the polarisation, with a control signal flat, not every such curve was filed as active; inconclusive = small, poorly fitted or top-dose-only effect, or effect the other way, or a change in a side signal; inactive = no such curve, though single readings can be large or run the other way; the % refers to the polarisation; also: % is scaled to controls: 0 for no effect and ±100 for the full control effect
Target sequence (Q13526 whole entry, looked up): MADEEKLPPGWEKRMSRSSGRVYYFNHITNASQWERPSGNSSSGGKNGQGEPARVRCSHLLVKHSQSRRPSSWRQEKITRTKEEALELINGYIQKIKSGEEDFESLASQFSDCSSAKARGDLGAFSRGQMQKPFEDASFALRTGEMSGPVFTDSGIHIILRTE
GLP-1R inv ag: qHTS of GLP-1 Receptor Inverse Agonists (Inhibition Mode); actives 1.6% (n = 410,000); Potency, µM (titrated, usually from 38.3 µM), without a hit: top-dose activity change, negative = inhibition, most hits filed as inhibitors; Glucagon-like peptide 1 receptor (Homo sapiens), P43220; HEK293 GLP-1R CRE-luciferase, luminescence, 24 h; GLP-1R form is constitutively active; also: % is scaled to controls: 0 for no effect and ±100 for the full control effect; nearly all actives have a fitted effect of over 55% in size
Target sequence (P43220 whole entry, looked up): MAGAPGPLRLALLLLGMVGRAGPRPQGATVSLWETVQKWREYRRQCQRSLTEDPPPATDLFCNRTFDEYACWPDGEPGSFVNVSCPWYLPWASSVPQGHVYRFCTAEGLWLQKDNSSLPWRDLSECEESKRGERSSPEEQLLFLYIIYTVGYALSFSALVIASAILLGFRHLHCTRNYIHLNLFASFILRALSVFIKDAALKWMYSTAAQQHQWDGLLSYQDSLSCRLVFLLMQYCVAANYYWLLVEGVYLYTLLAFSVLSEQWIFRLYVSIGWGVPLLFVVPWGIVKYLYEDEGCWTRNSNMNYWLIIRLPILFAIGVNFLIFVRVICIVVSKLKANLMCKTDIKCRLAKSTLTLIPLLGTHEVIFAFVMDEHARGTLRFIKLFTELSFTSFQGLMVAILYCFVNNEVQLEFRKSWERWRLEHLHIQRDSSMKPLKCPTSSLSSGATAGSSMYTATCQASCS
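Assay principle: reduced luminescence from a cAMP-responsive reporter in HEK293 cells co-expressing a constitutively active GLP-1R. Conditions: 24 hr compound incubation, 37 deg C, 5% CO2.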
GLP-1R agonist: qHTS of GLP-1 Receptor Agonists. actives 0.007% (n = 380,000). Glucagon-like peptide 1 receptor (Homo sapiens), P43220. HEK293 GLP-1R CRE-luciferase, luminescence, 4-6 h; cells express a hypersensitive GLP-1R form. AID 624172, 2012. Potency, µM (doses to about 45.6 µM), for the others: at the top dose activation, actives largely listed as activators; also: % of control where 0% means no effect
Starred values were filed as active, the others as inactive; i = inactive; ? = inconclusive; . = no result shown; [ ] = another dose, or the depositor's remark. Unless noted, calls follow the shape of the dose curve; as a rule, active = well fitted curve in the direction sought with a large enough effect; inconclusive = small, poorly fitted or top-dose-only effect, or another doubt; inactive = no such curve, though single readings can be large; an effect the other way counts as inactive or inconclusive. Potency is read from the fitted curve at half-maximal effect.

SMILES	PGK inhibitor	Tb PFK block	HEK293 tox	Pin1 inhibitor	GLP-1R inv ag	GLP-1R agonist
O=C(O)c1cc(O)c2c(c1)[C@H]([C@H]1c3cc(C(=O)O)cc(O)c3C(=O)c3c(O[C@@H]4OC(CO)C(O)C(O)C4O)cccc31)c1cccc(O[C@@H]3OC(CO)C(O)C(O)C3O)c1C2=O (stereo not given in full)	.	.	.	.	.	-1%
COc1ccc(O)c(/C=N/NC(=S)NCCc2ccccc2)c1	-1%	-2%	6%	5%	2.2µM*	23%
O=C1CCc2cc(S(=O)(=O)Nc3ccc4ccccc4c3)ccc2N1	.	.	.	0%	.	.
CCOC(=O)C(=CNNc1cccc(Cl)c1)C(=O)OCC	1%	0%	-3%	?	5µM*	-3%
O=c1c(N2CCN(c3cccc(Cl)c3)CC2)csc2ccc(Cl)cc12	0%	.	22%	2%	-17%	.
O=C(NCCc1cccs1)c1ccc(Cl)cc1	-1%	2%	-8%	6%	10µM*	-1%
CCOC(=O)C1=C(c2ccccc2)NC(N)=NC1c1ccc(OCc2ccc(C(=O)OC)cc2)cc1 (stereo not given)	i	1%	?	29%	8.9µM*	8%
CC12CCC(C(=O)N3CCCc4ccccc43)(CC1=O)C2(C)C (stereo not given)	-5%	-3%	3%	-8%	0%	-4%
COc1ccc(OC)c(NC(=O)CN(c2ccc(C)cc2)S(=O)(=O)c2c(C)noc2C)c1	-2%	1%	-23%	0%	10µM*	4%
O=C1CCc2cc(Cl)c(S(=O)(=O)Nc3ccc(Cl)c(Cl)c3)cc2N1	.	.	.	7%	.	.
CN1CCN(CCOc2ccc(Cc3ccccc3)cc2)CC1	7%	-27%	-1%	-4%	11µM*	7%
COc1ccc(C(=O)Nc2cccc(C(=O)OCc3cc(=O)n4nc(C5CC5)sc4n3)c2)cc1	10%	.	5%	68%	6%	.
Cc1nc(C(=O)NNC(=O)c2c(-c3c(Cl)cccc3Cl)noc2C)cs1	-5%	0%	8.9µM*	-4%	5.6µM*	1%
CCCN1CCN(C(=S)Nc2ccc3nc(N4CCN(CC)CC4)cc(C)c3c2)CC1	-2%	-3%	3.2µM*	0%	4µM*	10%
Cc1oc(-c2ccc(C(=O)N(C)Cc3ccccc3)cc2)nc1CN1CCc2ccccc21	9%	.	0%	13%	11µM*	13%
O=C(NCCCN1CCCC1)c1ccc(CSCc2cccc(Cl)c2)o1	1%	-14%	-13%	2%	?	6%
CCOCCCn1c(SCC(=O)NCCCOC)nc2c(sc3ccccc32)c1=O	-6%	.	-1%	1%	6%	.
Cc1ccc(C)c(N2CCN(C(=O)c3ccc4[nH]c(C)c(C)c4c3)CC2)c1	2%	.	-27%	18%	7.9µM*	.
Fc1ccc(NC(=S)N/N=C/c2ccc(F)c(F)c2)cc1	1%	5%	6%	-1%	?	7%
Cc1cc(=O)[nH]c(-n2nc(C)c(Oc3ccccc3O)c2C)n1	5%	0%	17%	-6%	-22%	1%
CCOC(=O)C1CCCN(c2cc(C)nc3c(-c4ccccc4OC)c(C)nn23)C1 (stereo not given)	-18%	.	6%	4%	20%	.
Nc1ccc(S(=O)(=O)N2CCCN(S(=O)(=O)c3ccc4c(c3)OCCO4)CC2)cc1	.	.	.	-1%	.	.
COc1ccc(-n2cc(CNC(C)c3ccncn3)c(-c3cccc(F)c3)n2)cc1 (stereo not given)	-3%	-14%	3%	0%	?	8%
COc1cccc(CN(C)C(=O)c2cc(-c3cccs3)nc3ccccc23)c1	-2%	-13%	?	6%	6.3µM*	3%
CN(/N=C/c1cc(Cl)cc(Cl)c1O)c1c(Cl)cccc1[N+](=O)[O-]	-9%	-4%	-2%	-5%	8.9µM*	9%
SMILES	PGK inhibitor	Tb PFK block	HEK293 tox	Pin1 inhibitor	GLP-1R inv ag	GLP-1R agonist
O=C(Nc1ccccn1)C1(c2ccccc2)CCCC1	4%	2%	-15%	-3%	?	-12%
CN(C)CCNC(=O)c1ccc2c(c1)N(Cc1ccc(F)cc1)CCS2	-3%	4%	1%	0%	3.2µM*	-3%
COc1ccc(CCNC(=O)c2cc(-c3ccc(C)c(C)c3)nc3ccccc23)cc1OC	-11%	.	-14%	2%	-13%	.
C[C@@H]1CN([C@@H](C)CO)C(=O)c2ccccc2-c2ccccc2CO[C@@H]1CN(C)S(=O)(=O)c1ccc(C(F)(F)F)cc1	8%	.	-42%	.	10µM*	10%
COCc1c(C(=O)NCc2ccccc2CN2CCCC2)oc2ccccc12	i	-7%	3%	9%	10µM*	-9%
COc1ccc(/C(C)=N/NC(=S)NCCc2ccccc2)c(O)c1	-10%	-8%	?	0%	2µM*	8%
CSCCC1NC(=S)N(Cc2ccccc2)C1=O (stereo not given)	5%	0%	-23%	-2%	10µM*	19%
CC(C)NC(=O)N1CC(c2ccccc2)C(c2ccc(Cl)cc2)=N1 (stereo not given)	5%	6%	12%	?	4µM*	16%
Oc1ccc(-c2nc3ccccn3c2Nc2ccc3c(c2)OCCO3)cc1	-5%	.	-4%	-1%	-9%	.
CCOC(=O)Cn1c(=O)n(CC2CCCO2)c2nc(-c3ccc(C(C)C)cc3)nc(C(N)=O)c21 (stereo not given)	9%	.	4%	-9%	-5%	7%
N/C(=N\OC(=O)c1cccc(F)c1)c1ccccn1	?	-26%	4%	-9%	9%	-3%
O=C(N/N=C/c1ccc[nH]1)c1sc2ccccc2c1Cl	-3%[11.5 µM]	?	?	11%	10µM*	2%
COc1cc(C(=O)O[C@H]2C/C(C)=C/CC[C@]3(C)O[C@@H]3C(O)C2C(C)C)cc(OC)c1OC (stereo not given in full)	-5%	4%	-15%	3%	?	25%
CCCC1CC(C)(c2csc(Nc3ccc(OCC)cc3)n2)OC1=O (stereo not given)	7%	2%	-18%	-5%	11µM*	11%
CC(C)c1ccc(NC(=O)C(c2ccc3c(c2)OCO3)N2CCC3(CC2)OCCO3)cc1 (stereo not given)	-11%	0%	-6%	0%	?	0%
COc1ccc(OC)c(S(=O)(=O)N2CCC(C(=O)Nc3cccc(C(F)(F)F)c3)CC2)c1	-2%	-9%	?	0%	10µM*	-13%

Compound activity as filed in PubChem BioAssay.
